The values below come from PubChem BioAssay (Tox21).

Inconclusive results are not listed. Entries that show only a call come without a potency. Calls of active or inactive are those of the source. Calls come from the whole dose curve.

A short description of the assay: qHTS assay for small molecule agonists of the p53 signaling pathway - cell viability (AID 651633).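 Note: p53RE-bla HCT reporter cells with a stable beta-lactamase p53 reporter; nearly all actives have a fitted effect of over 30% in size.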 Conditions: p53RE-bla HCT-116 viability, ATP luminescence, 16 h; series mostly up to 83.3 µM. The source says:
National Center for Advancing Translational Sciences [NCATS]
NIH Chemical Genomics Center [NCGC]
U.S. Environmental Protection Agency [EPA]
National Institutes of Environmental Health Sciences [NIEHS]
National Toxicology Program [NTP]
U.S. Food and Drug Administration [FDA]
p53, a tumor suppressor protein, is activated following cellular insult, including DNA damage and other cellular stresses. The activation of p53 regulates cell fate by inducing DNA repair, cell cycle arrest, apoptosis, or cellular senescence. The activation of p53, therefore, is a good indicator of DNA damage and other cellular stresses. […] The activation of the reporter gene under culture conditions can be detected by fluorescence intensity. This cell line was used to screen the Tox21 compound library in a 1536-well plate format and to identify agonists that activate the p53 signaling pathway.
Tox21 Assay Protocol Summary:
The p53RE-bla cells were dispensed at 4,000 cells/5 ul/well in 1536-well black wall/clear bottom plates using a Multidrop dispenser. After the assay plates were incubated at a 37 C/5% CO2 incubator for 5 hours, 23 nL of compounds dissolved in DMSO, positive controls or DMSO only was transferred to the assay plate by a pin tool. The plates were incubated at 37 C for 16 hours. After 1 uL of LiveBLAzerTM B/G FRET substrate was added using a Flying Reagent Dispenser, the plates were incubated at room temperature for 2 hours, and fluorescence intensity was measured by an Envision plate reader.
For cell viability readout that measures cytotoxicity, 4 ul/well of CellTiter-Glo reagent was added into the assay plates using a Flying Reagent Dispenser. After 30 min incubation at room temperature, the luminescence intensity in the plates was measured using a ViewLux plate reader.
For orientation: In qHTS, concentration-response curves come from the screen itself.
In the case of `CN1C[C@@H](NS(=O)(=O)N(C)C)C[C@@H]2c3cccc4c3c(cn4C)C[C@H]21`, the Potency result was “inactive”.
Take `CCNc1nc(NC(C)C)nc(OC)n1`: the Potency result was “inactive”.
Then `O=[N+]([O-])c1ccc2c3c(cccc13)CC2`, with “inactive”; and `O=S(=O)(O)C(F)(F)C(F)(F)C(F)(F)C(F)(F)C(F)(F)C(F)(F)F`, with “inactive”.
Then `CCCCc1c(C)nc(NCC)[nH]c1=O`, with “inactive”; and `N#Cc1c(Cl)cccc1Cl`, with “inactive”.
For the compound `CCOP(=S)(OCC)SCSP(=S)(OCC)OCC`, the Potency result was “inactive”.
`CC1=NNC(=O)N(/N=C/c2cccnc2)C1`: the Potency entry is “inactive”.
`CCCCc1ccc(O)cc1`: the Potency result was “inactive”.
Regarding `O=C1OC(c2ccc(O)c(S(=O)(=O)O)c2)(c2ccc(O)c(S(=O)(=O)O)c2)c2c(Br)c(Br)c(Br)c(Br)c21`, the Potency entry is “inactive”.
On to `O=C(O)c1cccc(Cl)c1`, for which the Potency result was “inactive”.
Then `O=NN1CCN(N=O)CC1`, with “inactive”; and `CCCCOC(=O)[C@@H](C)Oc1ccc(Oc2ccc(C#N)cc2F)cc1`, with “inactive”.
`O=CNC(N1CCN(C(NC=O)C(Cl)(Cl)Cl)CC1)C(Cl)(Cl)Cl` (stereo not given): the Potency entry is “inactive”.
With `Nc1cnn(-c2ccccc2)c(=O)c1Cl`, the Potency entry was “inactive”.
Then `O=C(Cc1ccccc1)OCc1ccccc1`, with “inactive”; and `O=C(N[C@H]1CN2CCC1CC2)c1cc2ccoc2cn1`, with “inactive”; and `CCCCOC(=O)c1ccccc1N`, with “inactive”.
As to `CCN(Cc1ccc(Cl)nc1)/C(=C/[N+](=O)[O-])NC`, the Potency result was “inactive”.
As to `CCC(C)(C)c1cc(-n2nc3ccccc3n2)c(O)c(C(C)(C)CC)c1`, the Potency entry was “inactive”.
As for `CC1CCCCC1NC(=O)Nc1ccccc1` (stereo not given), the Potency entry was “inactive”.
As for `CCN(CC)c1nc(C)cc(OP(=S)(OC)OC)n1`, the Potency entry was “inactive”.
As to `COc1cc(C[C@@H](C)N)c(OC)cc1C`, the Potency entry is “inactive”.
Turning to `NC1=NC(=O)C(c2ccccc2)O1` (stereo not given), the Potency result is “inactive”.
For the compound `CC(C)CP(=S)(S)CC(C)C`, the Potency entry is “inactive”.
Take `CC(=O)Nc1cc([As](=O)(O)O)ccc1O`: the Potency entry is “inactive”.
Regarding `CC(=O)CCc1ccc2c(c1)OCO2`, the Potency entry was “inactive”.
Then `OCCSCSCCO`, with “inactive”; and `CC(CCc1ccccc1)NC(C)C(O)c1ccc(O)cc1` (stereo not given), with “inactive”; and `ClCCOCOCCCl`, with “inactive”.
Then `[O]=[Cd]`, with “inactive”; and `O=C(O)c1ccc2[nH]cc(CCCCN3CC=C(c4ccccc4)CC3)c2c1`, with “inactive”.
Consider `CC(C)(C)NCC(O)c1cc(Cl)c(N)c(Cl)c1` (stereo not given), for which the Potency result was “inactive”.
Regarding `O=C(O)C(Br)CBr` (stereo not given), the Potency entry is “inactive”.
On to `CCOP(=O)(OCC)OP(=O)(OCC)OCC`, for which the Potency result is “inactive”.
Then `NC(=O)c1cc([N+](=O)[O-])cc([N+](=O)[O-])c1`, with “inactive”.
Consider `Cc1nnc2n1-c1sc(CCC(=O)N3CCOCC3)cc1C(c1ccccc1Cl)=NC2`, for which the Potency entry was “inactive”.
With `OCCBr`, the Potency result was “inactive”.
Then `CCOC(=O)NC(=S)Nc1ccccc1NC(=S)NC(=O)OCC`, with “inactive”.
Consider `ClC(Cl)C(Cl)Cl`, for which the Potency result was “inactive”.
